The sample as a whole holds a higher share of hits than the screen did.
Shiga toxin inh – inhibitors of Shiga toxin in Vero cells; Vero cells, Shiga toxin protein synthesis inhibition reporter; inhibition, % at 38.7 µM; 290,000 compounds, 9.2% hits; AID 2315; in the data active = inhibition mostly above about 28%, no sharp cut-off; inactive = mostly below about 43%; also: 0% is about no effect
MARV entry inh – Marburg virus entry inhibition; Marburg virus pseudotyped entry inhibition, cell reporter; Potency, µM (titrated, usually from 37.8 µM), inactives show at the highest dose activity change, negative = inhibition, most hits filed as inhibitors; 300,000 compounds, 1.8% hits; AID 540276; calls by dose curve; tested in HEK293 cells; also: potency is read from the fitted curve at half-maximal effect; % is scaled to controls: 0 for no effect and ±100 for the full control effect
LASV entry inh – blocks Lassa virus binding to or entry into cells | Lassa virus pseudotype entry inhibition, cell reporter | Potency, µM (titrated, usually from 37.9 µM), for inactives: at the top dose activity change, negative = inhibition, most hits filed as inhibitors | 300,000 compounds, 1.2% hits; calls by dose curve; tested in HEK293 cells; also: potency is read from the fitted curve at half-maximal effect; % is scaled to controls: 0 for no effect and ±100 for the full control effect; nearly all actives have a fitted effect of over 50% in size
AMA1 RON2 block – disrupts binding of P. falciparum AMA1 to RON2; AlphaScreen AMA1-biotinylated RON2 peptide binding; Potency, µM (series often up to 58.2 µM), for inactives: at the top dose activity change, negative = inhibition, most hits filed as inhibitors; 360,000 compounds, 0.2% hits; active = well fitted inhibition curve with a large enough effect; inconclusive = small, poorly fitted or top-dose-only effect; inactive = no such curve, though single readings can be large or run the other way;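 also: potency is read from the fitted curve at half-maximal effect; 0% = vehicle wells and -100% = peptide control; nearly all actives have a fitted effect of over 45% in size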
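AMA1 (3D7) with his tag at 25 nM final met compounds first, then biotinylated RON2 peptide at 25 nM; detection used donor plus acceptor beads, 10 µg/mL apiece, read by AlphaScreen after 30 min at room temperature.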
CHX counter – affects cycloheximide protein synthesis inhibition readout, counter-screen | max response, % | 300,000 compounds, 12% hits | cell reporter, cycloheximide protein synthesis inhibition counterscreen; in the data active = max response mostly above about 13%, no sharp cut-off; inactive = mostly below about 14%; also: read at 38.3 µM for the half of the compounds with a filed dose; 0% is about no effect
The depositor's hits bear a star; ? = inconclusive; / = no result given; [ ] = another dose, or the depositor's remark.

SMILES	Shiga toxin inh	MARV entry inh	LASV entry inh	AMA1 RON2 block	CHX counter
COC(=O)c1ccc2nc(-c3ccc4c(c3)OCO4)cn2c1	69*	?	2µM*	-14%	40*
COc1ccccc1OCC(=O)NNC(=O)C1CCN(c2ncnc3sc(C)c(C)c23)CC1	/	/	/	92%	/
Cc1cnc(C=NNC(N)=S)c2cccc(N)c12	/	7.1µM*	8.9µM*	-2%	/
COc1ccc(-c2cc(-c3cc(F)ccc3O)[nH]n2)cc1OC	78*	?	-5%	47%	38*
Cc1ccc(-c2nn3c(C)nnc3c3ccccc23)cc1S(=O)(=O)NCc1ccco1	37*	-26%	?	-4%	51*
O=C(Nc1cc(Cl)cc(Cl)c1)Nc1cnccn1	-9	/	/	-3%	-3
O=C(Cc1ccc(Cl)cc1)NN1C(=O)c2ccccc2C1=O	2	7%	0%	3%	-3
CSc1ccc(Cl)c(C(=O)Nc2ccc(C)cn2)c1	36	?	?	4%	25*
CN(C)c1ccc(C=NNC(=O)c2cccc3ccccc23)c(Cl)c1	/	-16%	?	-10%	/
CCOC(=O)C1CCN(C(=O)CN(c2ccc3c(c2)OCCO3)S(C)(=O)=O)CC1	-5	6%	0%	0%	-3
Cc1cc(-c2ccc(Cl)cc2)n2nc(N)nc2n1	19	1%	19%	-6%	12
Cc1cc(C)nc(SCC(=O)c2ccc(F)c(C)c2)n1	22	/	/	10%	11*
COc1cccc(OC)c1C(=O)O/N=C(\N)c1ccncc1	-11	?	-29%	0%	23*
O=C(CCCOc1ccccc1)Nc1ccc(Cl)c(S(=O)(=O)N2CCOCC2)c1	/	?	18µM*	2%	/
CN(C)CCNc1ncnc2c1ncn2[C@H]1CN(Cc2ccc(Cl)cc2)C[C@@H](CO)O1	/	/	/	-2%	/
O=S(=O)(Cc1ccccc1)N1CCN(Cc2ccc(Br)cc2)CC1	31*	9%	0%	-8%	35*
CCOC(=O)c1cnn(-c2ccc(C(=O)Nc3ccc(OC(F)(F)F)cc3)cc2)c1N	/	/	11%[46.1 µM]	/	/
Cn1c(=O)n(CC(N)=O)c2ccccc21	-25	14%	11%	9%	-2
COc1ccc(Nc2nc(N)nc(CSC(=S)N3CCCCC3)n2)cc1	36*	/	/	-3%	48*
CCOC(=O)C1CCCN(Cc2nc(Cc3ccccc3Cl)no2)C1 (stereo unspecified)	-4	/	/	-1%	-2
CN(C)c1cc[n+](/C(C(=S)Nc2ccc(SC(F)F)cc2)=C(/[O-])c2ccccc2)cc1	19	/	/	-2%	9
CCc1ccc(N(CC(=O)NC(C)(C)C)C(=O)CCC(=O)Nc2ccccn2)cc1	-5	/	/	-3%	0
Cc1ccc(/C=C/c2ccc3cccc(O)c3n2)s1	95*	?	?	93%	58*
O=C(Nc1nnc(CCc2ccccc2)s1)c1cccs1	10	2%	26%	0%	6
COC(=O)/N=C(/Cc1ccc(OC)cc1)c1ccc(OC)cc1	56*	19%[46.1 µM]	27%	1%	18*
SMILES	Shiga toxin inh	MARV entry inh	LASV entry inh	AMA1 RON2 block	CHX counter
O=C(c1ccccc1)c1ccc(OCC(=O)N2CCOCC2)cc1	46*	/	/	-2%	17
Cc1cccc(C(=O)Nc2cccc(C(=O)NC3CCCC3)c2)c1	27	/	/	-16%	16
CC(=O)Nc1ccc(OCc2nnc(-c3ccc(Cl)cc3)o2)cc1	58	2%[46.1 µM]	-6%[46.1 µM]	14%	20*
CCOC(=O)c1ccc(CN(Cc2ccccc2)S(=O)(=O)c2ccc(C)cc2)cc1	/	/	11µM*	/	/
CCOc1ccccc1NC(=O)CN(c1ccc(Cl)cc1)S(C)(=O)=O	-8	-18%	-18%	-2%	-3
CC(Sc1nnc(-c2cccnc2)n1-c1ccccc1)C(=O)NCc1ccc2c(c1)OCO2 (stereo unspecified)	76*	20%	-1%	-10%	40*
Cc1ccccc1C(=O)OCC(=O)N(C)c1ccccc1	31	11%[46.1 µM]	8%[46.1 µM]	-2%	24*
COc1ccc(OCCC(=O)Nc2ccccc2)cc1	26*	/	/	2%	17*
Cc1cc(-c2ccc(Cl)cc2)c2cnn(C(C)C)c2n1	19	/	/	10%	30*
O=C(Nc1cccnc1)c1cc(-c2ccc(Br)cc2)on1	42*	/	/	-4%	20*
COC(=O)C1(C(=O)OC)c2ccccc2CN(S(=O)(=O)c2ccc(C)cc2)C1CC(C)=O (stereo unspecified)	/	/	/	-12%	/
COc1ccc(S(=O)(=O)N2CCC(NC(=O)c3cccnc3)CC2)cc1	7	-2%[46.1 µM]	13%[46.1 µM]	-7%	-3
COc1cccc(CNC(=O)Cn2ncn3nc(-c4cccs4)cc3c2=O)c1OC	/	12%[46.1 µM]	-28%[46.1 µM]	/	/
COc1ccc(-c2noc(=O)n2CC(=O)N2CCC(Cc3ccccc3)CC2)cc1	2	/	/	-1%	-1
O=C(C1CC1)N1CCC(c2nc(-c3ccc(S(=O)(=O)N4CCCC4)cc3)no2)CC1	-18	-22%	-22%	-1%	-3
CCOC(=O)c1cnc2cc(-c3ccc(C)cc3)nn2c1C	/	/	/	12%	/
COCCCNC(=S)N/N=C/c1ccc(O)cc1O	32	17%[14.2 µM]	-16%	4%	12
CC1CCN(C(=O)CSCC(=O)Nc2nc(-c3cccs3)cs2)CC1	45*	/	/	-5%	10*
O=C(N/N=C/c1ccco1)c1[nH]ncc1Br	120*	/	/	/	43*
O=C(/C=C/c1cccs1)c1ccc(NC(=O)c2cccc(Br)c2)cc1	131*	-7%	0%	-15%	62*
NC(=S)NN=Cc1nccc2ccccc12	/	?	?	-87%	/
C=CCNc1nc(-c2sc(NC(C)=O)nc2C)cs1	132*	-28%	-25%	17%	41*
O=C(O)c1cc(OCc2ccccc2)cc(OCc2ccccc2)c1	-14	26%[46.1 µM]	14%[46.1 µM]	-5%	-4
O=C(CSc1nnc(-c2ccccc2)c(-c2ccccc2)n1)Nc1ncc(Cl)cc1Cl	34*	3%	10%	14%	18*
COc1ccc(NC(=O)C/C(C)=N/NC(=O)c2cnccn2)cc1	99*	?	-4%[46.1 µM]	47%	28*
SMILES	Shiga toxin inh	MARV entry inh	LASV entry inh	AMA1 RON2 block	CHX counter
CCc1ccc(OCC(=O)Nc2ccncc2)c(Br)c1	/	?	-11%[46.1 µM]	6%	30*
CCc1cc(=O)oc2cc(C)c(CN3CCCC(C)C3)c(O)c12 (stereo unspecified)	-12	14%	-12%	19µM*	1
C[C@H]1CC[C@H]2C(=O)N(Cc3cccc([N+](=O)[O-])c3)C[C@H](O)CN2[C@H]1c1cccc(Br)c1	/	-16%[14.2 µM]	?	/	/
COc1ccc(C2CC(c3ccccc3)Oc3c(C)ccc(C)c32)cc1 (stereo unspecified)	20	/	/	/	12
COc1cccc2c(=O)n(CC(=O)Nc3ccc(F)cc3)ccc12	-6	/	/	0%	5
C[C@H](CO)N1C[C@H](C)[C@@H](CN(C)S(=O)(=O)c2ccc(F)cc2)Oc2ccc(NC(=O)Cc3ccccc3)cc2C1=O	/	/	/	1%	/
O=C(Nc1cccc(Cl)c1N1CCCC1)c1cc2ccccc2o1	29*	-5%	?	1%	28*
